Bioassay records deposited in PubChem BioAssay by National Center for Advancing Translational Sciences (NCATS).
Hits are enriched below; roughly 15% of the tested compounds scored in any of these assays.
Gal4-VP16 FLuc – VP16 counterscreen qHTS for inhibitors of ROR gamma transcriptional activity | Drosophila S2 Gal4-VP16 UAS-luciferase, luminescence, 20 h | Potency, µM (titrated, usually from 53.6 µM), inactives show top-dose activity, negative = inhibition, usual class: inhibitors | hit rate 3.5% among 310,000;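 further: Gal4-VP16 expression switched on by copper sulfate through the metallothionein promoter; nearly all actives have a fitted effect of over 50% in size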
ELG1 repair inh – qHTS screen for small molecules that inhibit ELG1-dependent DNA repair in human embryonic kidney (HEK293T) cells expressing luciferase-tagged ELG1; HEK293T ELG1-luciferase reporter, luminescence, 16 h; DNA damage induced by 5-fluorouridine; Potency, µM (doses to about 46.1 µM), for the others: at the highest dose activity change, negative = inhibition, most hits filed as inhibitors; hit rate 2.3% among 330,000; AID 504467, 2011; further: nearly all actives have a fitted effect of over 55% in size
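HEK293T cells expressing luciferase-tagged ELG1 (2,000/well) received 5-Fluorouridine plus compound or DMSO for 16 hr at 37 °C. Luciferase was read by ONE-Glo luminescence after 30 min at room temperature.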
TDP1 cell CPT – qHTS for Inhibitors of human tyrosyl-DNA phosphodiesterase 1 (TDP1): qHTS in cells in presence of CPT. chicken DT40 Tdp1-/-;hTDP1 cells + 20 nM CPT, ATP luminescence, 48 h. Potency, µM (doses to about 46.2 µM), inactives show top-dose activity change, negative = growth inhibition, hits mostly inhibitors. hit rate 12% among 420,000; further: nearly all actives have a fitted effect of over 55% in size
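Chicken DT40 Tdp1-/- cells complemented with human TDP1, 400 cells/well, exposed to compounds plus 20 nM camptothecin for at least 48 h at 37 C; viability read as ATP content by CellTiter-Glo luminescence.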
ALOX12 inh – Primary qHTS assay for inhibitors of human arachidonate 12S-lipoxygenase (ALOX12): Round 2; purified 12hLO, xylenol orange hydroperoxide absorbance; Potency, µM (top dose mostly 108 µM), inactives show at the top dose activity change, negative = inhibition, actives largely listed as inhibitors; hit rate 1.1% among 580,000; AID 1671190, 2021
Target sequence (P18054 whole entry, looked up): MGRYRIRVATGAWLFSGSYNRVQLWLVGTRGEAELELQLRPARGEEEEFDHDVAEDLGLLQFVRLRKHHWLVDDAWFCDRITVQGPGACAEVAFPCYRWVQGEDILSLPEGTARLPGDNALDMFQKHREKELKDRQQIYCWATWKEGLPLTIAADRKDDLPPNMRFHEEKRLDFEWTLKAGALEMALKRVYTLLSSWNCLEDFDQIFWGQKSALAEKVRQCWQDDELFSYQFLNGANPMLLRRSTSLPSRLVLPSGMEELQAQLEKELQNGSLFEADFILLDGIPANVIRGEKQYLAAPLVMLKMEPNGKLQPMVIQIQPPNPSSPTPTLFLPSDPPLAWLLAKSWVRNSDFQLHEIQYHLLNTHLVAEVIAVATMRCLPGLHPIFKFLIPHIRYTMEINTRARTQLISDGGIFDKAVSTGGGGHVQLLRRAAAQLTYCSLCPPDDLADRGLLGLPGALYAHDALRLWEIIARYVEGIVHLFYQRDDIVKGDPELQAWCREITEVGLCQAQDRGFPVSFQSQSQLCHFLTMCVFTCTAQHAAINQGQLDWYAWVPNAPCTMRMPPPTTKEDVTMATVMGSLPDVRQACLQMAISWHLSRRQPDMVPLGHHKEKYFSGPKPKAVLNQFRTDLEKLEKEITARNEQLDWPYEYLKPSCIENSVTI
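Purified human 12hLO at 150 nM in 25 mM Hepes, 0.01% Triton X-100, pH 7.0, preincubated 15 min at room temperature with compound. Reaction started with 40 uM arachidonic acid, 30 min at room temperature. Hydroperoxide measured by Fe-xylenol orange, 573/405 nm absorbance ratio.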
TDP1 cell noCPT – qHTS for Inhibitors of human tyrosyl-DNA phosphodiesterase 1 (TDP1): qHTS in cells in absence of CPT; DT40 Tdp1-/- hTDP1 cells, no CPT, ATP luminescence, 48 h; Potency, µM (highest dose often 46.2 µM), for the others: at the top dose activity change, negative = growth inhibition, hits mostly inhibitors; hit rate 15% among 420,000; further: nearly all actives have a fitted effect of over 55% in size
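Chicken DT40 Tdp1-/- cells complemented with human TDP1, screened without camptothecin (DMSO vehicle only), 400 cells/well. Compounds pin-transferred, cells incubated at 37 °C for at least 48 hr. Growth read as ATP-dependent luminescence (CellTiter-Glo, 30 min at RT).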
RORg inh – qHTS for inhibitors of ROR gamma transcriptional activity | Nuclear receptor ROR-gamma (Mus musculus), P51450 | hit rate 5.4% among 310,000 | Drosophila S2 Gal4-RORgamma UAS-luciferase reporter, 20 h | Potency, µM (doses to about 53.6 µM), without a hit: at the top dose activity change, negative = inhibition, most hits filed as inhibitors; further: nearly all actives have a fitted effect of over 60% in size
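A Gal4/UAS one-hybrid system in insect cells: metallothionein-promoter Gal4–ROR gamma fusion plus Photinus luciferase reporter. Copper sulfate 700 uM final, 20 hr ambient incubation, luminescent detection after 10 min with reagent.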
* marks the source's active call; other numbers are inactive results; ? = inconclusive; . = not tested or not shown; ! = a repeat was not active; [ ] = remark or other dose. The call rests on the fitted dose curve; in most records, active means well fitted curve in the direction sought with a large enough effect; inconclusive means small, poorly fitted or top-dose-only effect, or another doubt; inactive means no such curve, though single readings can be large; an effect the other way counts as inactive or inconclusive. On the % scale 0 is the no-effect control and ±100 the full control effect; potency means the concentration at half of the fitted maximal effect.

SMILES	Gal4-VP16 FLuc	ELG1 repair inh	TDP1 cell CPT	ALOX12 inh	TDP1 cell noCPT	RORg inh
COCCSc1ccccc1C(=O)Nc1ccc(Cl)cc1	-12%	-21%	?	18µM*	?	-11%
CCN1C(=S)SC(=O)C1=C1C=C(C)N(Cc2ccco2)C(C)=C1	?	?	4.6µM*	-18%	5.2µM*	1%
Cn1ncc(N=Cc2ccccc2)c1C(=O)Nc1cccc(Cl)c1	3%	?	?	?	18µM*	?
COc1cc(Cl)ccc1C(=O)NC1CCN(c2cc(C(F)(F)F)nc(C)n2)CC1	.	.	.	26%	.	.
CCOc1cccc(CN(C)C2CCc3nn(CC4CC4)c(=O)n3CC2)c1 (stereo not drawn)	.	.	.	95%	.	.
O=C(CSc1nc2ccc(Cl)cc2[nH]1)N1N=C(c2cccs2)CC1c1ccco1 (stereo not drawn)	.	.	.	18µM*	.	.
COc1ccc(CN2CC[C@H]3C=CC[C@@H](C(=O)NCCc4ccccc4)[C@H]3C2=O)cc1OC	.	.	14µM*	34%	?	.
O=C(NCc1ccc(Cl)c(Cl)c1)c1ccc2c(c1)OCO2	21%	29%	-17%	7%	1%	0%
CCCc1cc(C(=O)NNC(=S)NC)cs1	.	.	.	14%	.	.
CCCNc1nc2ccccc2nc1C(=O)Nc1cc(C)cc(C)c1	.	.	.	3%	.	.
O=C(NNc1c2ccccc2nc2ccccc12)c1ccc(O)cc1O	-24%	-21%	?	-7%	16µM*	4%
Cc1occc1C(=O)O/N=C(\N)c1ccc(Cl)cc1	-11%	?	-3%	20%	-22%	16%
O=C(O)c1ccc(OCc2nnnn2-c2ccccc2)cc1	.	.	.	5%	.	.
Cc1ccc(OCC(=O)N2CCc3ccccc3C2)c([N+](=O)[O-])n1	-17%	-1%	3%	-14%	14%	18%
NC(=O)c1ccc(NC(=O)CSC2=Nc3ccccc3C3CC=NN23)cc1 (stereo not drawn)	8%	14%	9.2µM*	.	21µM*	?
COc1ccc2c(Sc3ccccc3)c(C(=O)NCc3cccc(OC)c3OC)[nH]c2c1	.	.	?	-12%	?	.
COc1ccc(-c2csc(/C(C#N)=C(\O)CSc3nccn3C)n2)cc1OC	-7%	12%	?	0%	15µM*	?
CCCC(NC(=O)CCc1c(C)c2cc3c4c(oc3c(C)c2oc1=O)CCCC4)C(=O)O (stereo not drawn)	-23%	14%	12µM*	-4%	-10%	0.79µM*
CCN(CC)c1cc2c(cc1F)c(=O)c(S(=O)(=O)c1ccc(OC)cc1)cn2CC	.	.	16µM*	-9%	15µM*	.
O=C(NCCc1ccc(F)cc1)C(=O)NCC(c1cccs1)S(=O)(=O)c1cccs1 (stereo not drawn)	.	.	?	-28%	26µM*	.
Cc1ccc2[nH]c(-c3ccccc3)cc2c1	.	.	.	-21%	.	.
CC1CCN(CCc2nc3cc(NC(=O)COc4ccc([N+](=O)[O-])cc4)ccc3n2C)CC1	-2%	-16%	16µM*	14%	?	8%
CC(C)c1cccc(NC(=O)CN2C(=O)NC3(CCS(=O)(=O)CC3)C2=O)c1	.	.	.	3%	.	.
Cc1cc(=O)n2c(C(=O)Nc3ccc(C)c(C)c3)c(C(=O)Nc3ccccc3)sc2n1	?	2%	?	7%	16µM*	-25%
CCOc1ccc(C(c2c(NC(=O)c3ccccc3)sc(C)c2C)N2CCN(CCO)CC2)cc1 (stereo not drawn)	?	-6%	21µM*	?	18µM*	34%
SMILES	Gal4-VP16 FLuc	ELG1 repair inh	TDP1 cell CPT	ALOX12 inh	TDP1 cell noCPT	RORg inh
CC(=O)C1=C(O)C(=O)N(c2cccc(Br)c2)C1c1ccc(Br)cc1 (stereo not drawn)	-12%	-10%	-7%	?	-8%	23%
COc1ccc(C(=O)N2CCc3ccc(C(=O)Nc4ccc5c(c4)OCCO5)cc32)cc1	.	.	.	31%	.	.
O=C1NC(c2ccccc2)Nc2sc3c(c21)CCN(Cc1ccccc1)C3 (stereo not drawn)	.	.	.	70%	.	.
COC(=O)C(C)Sc1nc(NCc2ccccc2)nc(N(C)C)n1 (stereo not drawn)	-15%	-5%	-10%	8%	-29%	22%
O=C(Nc1nc2ccccc2[nH]1)c1ccccc1OC(F)F	10µM*	?	1%	3%	?	7.9µM*
CCOC(=O)N1CCN(c2nc3ccccc3nc2C(C#N)C(=O)NC2CCCCC2)CC1 (stereo not drawn)	.	.	.	36%	.	.
CC1(C)Cc2c(c(N3CCOCC3)nc3snc(N)c23)CO1	-15%	8%	2.8µM*	68%	2.5µM*	?
Cn1c(=O)c2c(nc(N3CCN(C(=O)c4ccccc4)CC3)n2Cc2ccccc2)n(C)c1=O	.	.	.	0%	.	.
COCCSc1ccccc1C(=O)Nc1ccc(Br)cc1	22%	9%	?	35µM*	?	27%
COCCCNCCCOc1ccc(C(C)(C)c2ccccc2)cc1	-4%	1%	?	?	18µM*	-8%
O=C(CCS(=O)(=O)c1cccs1)N1CCN(c2ccc(F)cc2)CC1	-1%	?	-28%	-10%	-29%	44%
CSc1nc(C)c2c(n1)N(c1ccc(C(C)C)cc1)CC2	-1%	0%	?	43%	21µM*	-39%
O=C(Cc1ccc(Cl)cc1)NNC(=S)NC(=O)c1cccs1	-8%	-3%	-1%	15%	-23%	-42%
COc1ccc(Oc2nc3c(c(=O)n(C)c(=O)n3C)n2Cc2ccccc2Cl)cc1	.	.	?	-21%	13µM*	.
O=Cc1c[nH]c2cccc(Cl)c12	.	.	.	-13%	.	.
CCCOc1nc2c(c(=O)n(C)c(=O)n2C)n1Cc1cccc2ccccc12	?	16µM*	12µM*	1%	6.5µM*	30%
CCC/C(C#Cc1cc(OC)cc(OC)c1)=C1/c2ccccc2C(=O)N1c1ccccc1	.	19%	26µM*	?	?	.
Cc1oc(-c2ccc(Cl)cc2)nc1CS(=O)CC(=O)N1CCN(c2cccc(C(F)(F)F)c2)CC1 (stereo not drawn)	.	.	15µM*	-30%	21µM*	.
N#Cc1ccccc1Sc1ccccc1N	1%	16%	-1%	-15%	-1%	18%
O=S(=O)(Nc1nc2ccccc2nc1Nc1ccc(F)cc1)c1cccc2nsnc12	.	.	.	1%	.	.
